Assay results reported in PubChem BioAssay (Tox21).
Results filed as inconclusive are left out. Calls of active or inactive are those of the source. The call rests on the fitted dose curve; in most records, active means well fitted curve in the direction sought with a large enough effect in the repeat runs; inconclusive means weak or mixed curves; inactive means no such curve, though single readings can be large; an effect the other way counts as inactive or inconclusive.

Legend:
[1] = qHTS RealTime-Glo MT Cell Viability Assay in HEK293 cells - 32 hour (AID 1224868); further: top concentration of the series differs between compounds; nearly all actives have a fitted effect of over 50% in size
Summary of the method: (§1)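 HEK293 cells seeded with NanoLuc/prosubstrate reagent, rested 5 h at 37 C, then dosed and kept at 37 C up to 40 h. Nonlytic real-time luminescence from viable cells read at 0, 8, 16, 24, 32 and 40 h.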

[2] = A CellTox Green Cytotoxicity Assay to monitor cytotoxicity in HEK293 cells - 0 hour (AID 1224869); further: nearly all actives have a fitted effect of over 50% in size
Summary of the method: (§2)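 Fluorescence from a DNA-binding dye excluded by viable cells was measured repeatedly in the same HEK293 wells (600 cells/well) during continuous compound exposure at 37 C. Each assay gives one read point: 0, 8, 16, 24, 32 or 40 h.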

[3] = A CellTox Green Cytotoxicity Assay to monitor cytotoxicity in HEK293 cells - 40 hour (AID 1224871); further: nearly all actives have a fitted effect of over 45% in size
Summary of the method: as §2

[4] = qHTS RealTime-Glo MT Cell Viability Assay in HEK293 cells - 16 hour (AID 1224872); further: top concentration of the series differs between compounds; nearly all actives have a fitted effect of over 50% in size
Summary of the method: as §1

[5] = qHTS RealTime-Glo MT Cell Viability Assay in HEK293 cells - 40 hour (AID 1224874); conditions: RealTime-Glo luminescence; max response: stronger effect = lower value; further: nearly all actives have a fitted effect of over 50% in size
Summary of the method: (§3)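 Luminescence, which tracks viable cell number through reduction of the prosubstrate to a NanoLuc substrate, was read over continuous 37 C culture. Cells (600/well) were premixed with reagent and rested 5 h before 23 nL of compound in DMSO was pinned.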

[6] = A CellTox Green Cytotoxicity Assay to monitor cytotoxicity in HEK293 cells - 24 hour (AID 1224875); further: series mostly up to about 77 µM; nearly all actives have a fitted effect of over 45% in size
Summary of the method: as §2

[7] = A CellTox Green Cytotoxicity Assay to monitor cytotoxicity in HepG2 cells - 16 hour (AID 1224876); further: nearly all actives have a fitted effect of over 45% in size
Summary of the method: (§4)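 Real-time cytotoxicity: fluorescence of a cell-impermeant cyanine dye binding DNA of dead HepG2 cells, measured repeatedly (0–40 h) during compound exposure at 37 C. Cells seeded 600/well with reagent, dosed after 5 h.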

[8] = A CellTox Green Cytotoxicity Assay to monitor cytotoxicity in HepG2 cells - 40 hour (AID 1224879); further: nearly all actives have a fitted effect of over 40% in size
Summary of the method: as §4

[9] = qHTS RealTime-Glo MT Cell Viability Assay in HEK293 cells - 0 hour (AID 1224880); further: top concentration of the series differs between compounds; nearly all actives have a fitted effect of over 45% in size
Summary of the method: as §3

[10] = A CellTox Green Cytotoxicity Assay to monitor cytotoxicity in HEK293 cells - 32 hour (AID 1224881); further: nearly all actives have a fitted effect of over 40% in size
Summary of the method: as §2

[11] = A CellTox Green Cytotoxicity Assay to monitor cytotoxicity in HepG2 cells - 0 hour (AID 1224882); further: nearly all actives have a fitted effect of over 35% in size
Summary of the method: as §4

[12] = A CellTox Green Cytotoxicity Assay to monitor cytotoxicity in HepG2 cells - 32 hour (AID 1224883); further: nearly all actives have a fitted effect of over 50% in size
Summary of the method: as §4

[13] = A CellTox Green Cytotoxicity Assay to monitor cytotoxicity in HEK293 cells - 8 hour (AID 1224884); further: nearly all actives have a fitted effect of over 35% in size
Summary of the method: as §2

[14] = qHTS RealTime-Glo MT Cell Viability Assay in HepG2 cells - 24 hour (AID 1224867); further: nearly all actives have a fitted effect of over 50% in size
Summary of the method: (§5)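 HepG2 cells (600/well) were dispensed with RealTime-Glo reagents, incubated 5 h at 37 °C, then treated with compounds in DMSO for up to 40 h. Nonlytic NanoLuc luminescence reflecting viable cells was read at each stated time point.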

[15] = qHTS RealTime-Glo MT Cell Viability Assay in HepG2 cells - 40 hour (AID 1224870); further: nearly all actives have a fitted effect of over 50% in size
Summary of the method: (§6)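 HepG2 cells mixed with RealTime-Glo MT reagents (NanoLuc plus cell-permeant prosubstrate) were seeded at 600 cells/well, incubated 5 h at 37 C/5% CO2, then pinned with compounds in DMSO; nonlytic luminescence tracked viability during 40 h treatment.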

[16] = qHTS RealTime-Glo MT Cell Viability Assay in HepG2 cells - 8 hour (AID 1224873); further: nearly all actives have a fitted effect of over 55% in size
Summary of the method: as §6

[17] = A CellTox Green Cytotoxicity Assay to monitor cytotoxicity in HepG2 cells - 24 hour (AID 1224878); further: nearly all actives have a fitted effect of over 45% in size
Summary of the method: as §4

[18] = qHTS RealTime-Glo MT Cell Viability Assay in HepG2 cells - 16 hour (AID 1224885); further: nearly all actives have a fitted effect of over 50% in size
Summary of the method: as §5

[19] = qHTS RealTime-Glo MT Cell Viability Assay in HepG2 cells - 32 hour (AID 1224877); further: nearly all actives have a fitted effect of over 55% in size
Summary of the method: as §5
On the % scale 0 is the no-effect control and ±100 the full control effect.

COc1cc2c3cc1Oc1cc(ccc1O)C[C@@H]1c4c(cc(OC)c(O)c4Oc4ccc(cc4)C[C@@H]3N(C)CC2)CC[N+]1(C)C
inactive: Potency [1] | Potency [2] | Potency [3] | Potency [4] | max response [5] 3.06% | Potency [6] | Potency [7] | Potency [8] | outcome [9] | Potency [10] | Potency [11] | Potency [12] | Potency [13]

CCOc1ccc(NC(=O)OC(C)C)cc1OCC
inactive: outcome [14] | Potency [2] | outcome [15] | Potency [3] | Potency [4] | outcome [16] | Potency [6] | Potency [7] | Potency [17] | Potency [8] | outcome [9] | Potency [10] | Potency [11] | Potency [12] | outcome [18]

COCCOCCOCCOC
inactive: Potency [1] | Potency [2] | outcome [15] | Potency [4] | outcome [16] | max response [5] 2.64% | Potency [6] | Potency [7] | outcome [19] | Potency [17] | Potency [8] | outcome [9] | Potency [10] | Potency [11] | Potency [12] | Potency [13] | outcome [18]

C[N+](C)(C)CC(O)CCl (centres undefined)
inactive: Potency [1] | outcome [15] | Potency [3] | Potency [4] | outcome [16] | max response [5] -4.6% | Potency [6] | Potency [7] | Potency [17] | Potency [8] | outcome [9] | Potency [10] | Potency [12] | Potency [13] | outcome [18]

O=c1[nH]c(=O)c2[nH]c(=O)[nH]c2[nH]1
inactive: activity change, negative = cytotoxicity [14] 1.41% [at 6.97 µM] | activity change, negative = cytotoxic [1] 9.11% [at 6.97 µM] | activity change, negative = cytotoxic [15] 0.76% [at 6.97 µM] | activity change, negative = cytotoxicity [4] 9.21% [at 6.97 µM] | viability change, negative = cytotoxic [16] 1.36% [at 6.97 µM] | max response [5] 10.6% | activity change [6] -9.62% [at 6.97 µM, stronger effect = higher value] | cytotoxicity increase [7] -0.724% [at 6.97 µM] | cytotoxicity [17] -0.222% [at 6.97 µM] | cytotoxicity increase [8] 1.9% [at 6.97 µM] | activity change, negative = cytotoxicity [9] 1.84% [at 6.97 µM] | cytotoxicity increase [10] -13.1% [at 6.97 µM] | cytotoxicity [11] -5.08% [at 6.97 µM] | cytotoxicity increase [12] -0.415% [at 6.97 µM] | cytotoxicity increase [13] -15.5% [at 6.97 µM] | activity change, negative = cytotoxic [18] 0.919% [at 6.97 µM]

O=C(O)c1c(Cl)ccc(Cl)c1Cl
inactive: outcome [14] | Potency [1] | Potency [3] | Potency [4] | outcome [16] | max response [5] 5.49% | Potency [6] | Potency [17] | Potency [8] | outcome [9] | Potency [10] | Potency [11] | Potency [12] | Potency [13] | outcome [18]

CC(=O)OCC(=O)[C@@]1(O)[C@H](OC(C)=O)C[C@H]2[C@@H]3CCC4=CC(=O)C=C[C@]4(C)[C@@]3(F)[C@@H](O)C[C@@]21C
inactive: outcome [14] | Potency [1] | Potency [3] | Potency [4] | outcome [16] | max response [5] 3.94% | Potency [6] | Potency [7] | Potency [17] | Potency [8] | outcome [9] | Potency [10] | Potency [12] | Potency [13] | outcome [18]

CC1(N)CCC(C(C)(C)N)CC1 (centres undefined)
inactive: Potency [1] | outcome [15] | Potency [4] | outcome [16] | max response [5] -1.45% | Potency [6] | Potency [7] | outcome [19] | Potency [8] | outcome [9] | Potency [10] | Potency [11] | Potency [12] | Potency [13] | outcome [18]

CC(C)(C)c1ccc(C=O)cc1
inactive: outcome [14] | Potency [1] | outcome [15] | Potency [4] | outcome [16] | max response [5] 0.97% | Potency [6] | outcome [19] | Potency [8] | outcome [9] | Potency [11] | Potency [12] | Potency [13] | outcome [18]

COCC(=O)Nc1c(I)c(C(=O)NCC(O)CO)c(I)c(C(=O)N(C)CC(O)CO)c1I (centres undefined)
inactive: outcome [14] | Potency [2] | outcome [15] | Potency [3] | outcome [16] | Potency [6] | Potency [7] | outcome [19] | Potency [17] | Potency [8] | Potency [10] | Potency [11] | Potency [12] | Potency [13] | outcome [18]

c1ccc(CNc2ncnc3nc[nH]c23)cc1
inactive: outcome [14] | Potency [2] | Potency [3] | outcome [16] | Potency [6] | Potency [7] | outcome [19] | Potency [17] | outcome [9] | Potency [10] | Potency [11] | Potency [12] | Potency [13] | outcome [18]

CC(=O)N(CC(O)CO)c1c(I)c(C(=O)NCC(O)CO)c(I)c(C(=O)NCC(O)CO)c1I (centres undefined)
inactive: Potency [1] | outcome [15] | Potency [3] | Potency [4] | outcome [16] | max response [5] 6.97% | Potency [6] | outcome [19] | Potency [17] | outcome [9] | Potency [10] | Potency [11] | Potency [12] | Potency [13] | outcome [18]
